Screening results deposited in PubChem by Broad Institute.
Most compounds without a hit are left out; they make up all but 6.8% or so of the library.
Pf Dd2 inh: P. falciparum Dd2 growth inhibitors, primary screen, SYBR Green fluorescence, single dose replicates; 72 h; hits give low values; activity change, % at 10 µM; 94,000 tested, 2.3% active; AID 1159554, 2015; in the data active means activity change below about -80%; inconclusive means no clear call, values can overlap the other calls
C diff HTS: C. difficile growth inhibitors, primary screen, HTS | 86,000 tested, 0.25% active | Clostridium difficile clinical isolate growth, OD600, 24 h; hits give low values | growth activity, negative = inhibition, % at 16 µg/mL (by protocol);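 active means mean growth activity at or below -80% and every replicate also at or below -80%; inconclusive means mean at or below -80% but some replicate above -80%; inactive means mean growth activity above -80%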
T cruzi growth-1: T. cruzi intracellular proliferation inhibitors, primary screen, cell-based, beta-gal Tulahuen parasites, NIH3T3 host, luminescence; inhibition, % at 8.34 µM; 77,000 tested, 5.9% active; T. cruzi beta-gal in NIH3T3, GalScreen luminescence, 90 h;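 active means mean inhibition above about 93%, with at least 55% of replicates each passing it, limit read from the data, passing the limit was not always enough; inconclusive means only one of those two conditions holds; inactive means neither condition holds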
T cruzi growth-2: T. cruzi intracellular proliferation inhibitors, confirmation, cell-based, NIH3T3 host, beta-gal parasite, luminescence, cherry-pick. shares compounds with T cruzi growth-1. 5,600 tested, 72% active. inhibition, % at 8.35 µM. T. cruzi beta-gal in NIH3T3, GalScreen luminescence, 90 h;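 active means mean replicate inhibition above about 95% and at least 55% of replicates individually reaching it, limit read from the data; inconclusive means only one of the two criteria is met; inactive means neither criterion is met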
T cruzi growth-3: inhibitors of intracellular T. cruzi replication, confirmation, NIH3T3 host cells, beta-gal parasites, cherry-pick, set 2. inhibition, % at 2.09 µM. AID 651740, 2012. T. cruzi beta-gal in NIH3T3, GalScreen luminescence, 90 h. 5,600 tested, 21% active. shares compounds with T cruzi growth-1;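 active means mean inhibition above about 95%, with at least 55% of replicates also reaching it, limit read from the data; inconclusive means meets just one of the two conditions; inactive means meets neither condition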
NIH3T3 tox: cytotoxicity in mouse NIH/3T3 fibroblasts, confirmation, cytotoxicity control for T. cruzi proliferation inhibitor project, cell-based, cherry-pick, single point; 5,600 tested, 14% active; cytotoxicity (signal decrease), % at 8.35 µM; shares compounds with T cruzi growth-1; NIH/3T3 viability, CellTiter-Glo ATP luminescence, 90 h;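 active means mean signal decrease across replicates above about 35% based on untreated-well scatter, with enough replicates individually passing, limit read from the data; inconclusive means no rule stated though some were filed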
3T3 cytotox 2: NIH/3T3 fibroblast cytotoxicity, confirmation, cytotoxicity control, cell-based, cherry-pick, single point, set 2. shares compounds with T cruzi growth-1. NIH/3T3 viability, CellTiter-Glo ATP luminescence, 90 h. inhibition, % at 24.9 µM. 5,600 tested, 56% active;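 active means mean loss of cell viability signal at or above a set limit, and enough replicates individually reaching it; inconclusive means meets only the mean limit or only the replicate share; inactive means meets neither condition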
Large screens that a line does not name were inactive (follow-up assays come after a bar, where shown).

C[C@@H]1CCCCO[C@@H](CN(C)C(=O)C2CCCCC2)[C@H](C)CN([C@@H](C)CO)C(=O)c2cc(NC(=O)Nc3cccc4ccccc34)ccc2O1	T cruzi growth-1 115.6 | T cruzi growth-2 104.2 | T cruzi growth-3 inactive | NIH3T3 tox inactive | 3T3 cytotox 2 inactive
O=C(c1cnccn1)N1CC(=O)N2[C@H](C1)[C@@H](c1ccc(-c3cccc(F)c3)cc1)[C@@H]2CO	none (no result: T cruzi growth-1)
Cc1ccc(S(=O)(=O)N(C)C[C@@H]2Oc3c(NS(=O)(=O)c4ccc(F)cc4)cccc3C(=O)N([C@H](C)CO)C[C@H]2C)cc1	none
Cc1cc(C(=O)Nc2cccc3c2O[C@H](CN(C)CC2CCCCC2)[C@@H](C)CN([C@H](C)CO)C3=O)n(C)n1	none
COc1ccc(S(=O)(=O)N(C)C[C@@H]2Oc3ccc(NC(=O)C4CCCCC4)cc3CC(=O)N([C@@H](C)CO)C[C@@H]2C)cc1	none
CC(C)C#Cc1ccc2c(c1)O[C@@H](CN(C)CC1CCOCC1)[C@H](C)CN([C@@H](C)CO)S2(=O)=O	none
C[C@H](CO)N1C[C@H](C)[C@H](CN(C)Cc2ccc(-c3ccccc3)cc2)Oc2ccc(NS(=O)(=O)c3ccc(Cl)cc3)cc2C1=O	T cruzi growth-1 112 | T cruzi growth-2 104 | T cruzi growth-3 inactive | NIH3T3 tox inactive | 3T3 cytotox 2 103
C[C@H](CO)N1C[C@H](C)[C@@H](CN(C)Cc2ccc(-c3ccccc3)cc2)Oc2ccc(NC(=O)c3ccncc3)cc2CC1=O	T cruzi growth-1 125 | T cruzi growth-2 112 | T cruzi growth-3 inactive | NIH3T3 tox inactive | 3T3 cytotox 2 106
O=C(NC1CCC1)[C@@H]1[C@@H](CO)[C@@H]2Cn3c(ccc(-c4ccccc4)c3=O)[C@@H]2N1Cc1ccccn1	none
O=C(NCCc1ccccc1)[C@@H]1[C@@H](CO)[C@@H]2Cn3c(cccc3=O)[C@@H]2N1Cc1cccnc1	none
Cc1ccc(S(=O)(=O)Nc2ccc3c(c2)C(=O)N([C@H](C)CO)C[C@H](C)[C@@H](CN(C)S(=O)(=O)c2ccc(C)cc2)OCCCC[C@H](C)O3)cc1	T cruzi growth-1 98.1 (no result: C diff HTS) | T cruzi growth-2 96.8 | T cruzi growth-3 inactive | NIH3T3 tox 74.6 | 3T3 cytotox 2 58.7
C[C@H]1CN([C@@H](C)CO)C(=O)c2cccc(NC(=O)c3nc4ccccc4s3)c2O[C@@H]1CN(C)C(=O)Nc1ccc(C(F)(F)F)cc1	none
O=C(C1CCCC1)N1CCCCN2[C@H](CO)[C@@H](c3ccc(-c4cccc(F)c4)cc3)[C@@H]2C1	T cruzi growth-1 104 | T cruzi growth-2 98 | T cruzi growth-3 115 | NIH3T3 tox 42 | 3T3 cytotox 2 106
C[C@H]1CN([C@@H](C)CO)C(=O)c2cccc(NS(=O)(=O)c3ccc(F)cc3)c2O[C@H]1CN(C)C(=O)Nc1ccc2c(c1)OCO2	none
Cc1noc(C)c1NC(=O)Nc1ccc2c(c1)C(=O)N(C)[C@H]1CC[C@H](CC(=O)N[C@H]3CCN(Cc4ccccc4)C3)O[C@@H]1CO2	none
Cc1noc(C)c1NC(=O)N[C@H]1C=C[C@@H](CC(=O)NCCCN(C)C)O[C@@H]1CO	none
COc1ccc(S(=O)(=O)Nc2ccc3c(c2)C(=O)N([C@@H](C)CO)C[C@@H](C)[C@H](CN(C)C(=O)Nc2ccc(F)cc2)O3)cc1	none
CN(C)C(=O)[C@H]1[C@H](CO)[C@H]2Cn3c(ccc(-c4ccccc4)c3=O)[C@H]2N1C(=O)c1ccccn1	none (no result: Pf Dd2 inh)
C[C@@H]1CN([C@@H](C)CO)C(=O)c2cccc(NC(=O)Nc3ccc4c(c3)OCO4)c2O[C@H]1CN(C)CC1CC1	none
CN1CCN(C(=O)C[C@H]2CC[C@@H]3[C@H](COC[C@H](O)CN3C(=O)C3CC3)O2)CC1	none
O=C(NCCN1CCCCC1)[C@H]1N[C@H]2c3ccc(-c4ccncc4)c(=O)n3C[C@H]2[C@@H]1CO	T cruzi growth-1 101.8 | T cruzi growth-2 inactive | T cruzi growth-3 inactive | NIH3T3 tox inactive | 3T3 cytotox 2 inactive
C[C@@H]1CCCCO[C@@H](CN(C)C(=O)C2CCCCC2)[C@@H](C)CN([C@@H](C)CO)C(=O)c2cc(NC(=O)CCCN(C)C)ccc2O1	none
COC(=O)C[C@H]1CC[C@H]2[C@H](COc3ccc(NS(=O)(=O)c4ccc(F)cc4)cc3C(=O)N2C)O1	T cruzi growth-1 97 | T cruzi growth-2 inactive | T cruzi growth-3 inactive | NIH3T3 tox inactive | 3T3 cytotox 2 inactive
O=C(Nc1ccc(C(F)(F)F)cc1)Nc1ccc2c(c1)[C@H]1C[C@@H](CC(=O)N3CCc4ccccc4C3)O[C@H](CO)[C@H]1O2	T cruzi growth-1 inconclusive | T cruzi growth-2 inactive | T cruzi growth-3 112 | NIH3T3 tox inactive | 3T3 cytotox 2 40
O=C(Nc1ccccc1F)N1CCCCN2[C@H](CO)[C@H](c3ccc(C#Cc4cccnc4)cc3)[C@H]2C1	T cruzi growth-1 101 | T cruzi growth-2 109 | T cruzi growth-3 inactive | NIH3T3 tox inactive | 3T3 cytotox 2 70
C[C@@H]1CN([C@@H](C)CO)C(=O)c2cc(NC(=O)Nc3cccc4ccccc34)ccc2O[C@@H](C)CCCCO[C@@H]1CN(C)Cc1ccc(C(=O)O)cc1	none
CC=Cc1ccc2n(c1=O)C[C@H]1[C@H](CO)[C@@H](C(=O)N[C@H](C)c3ccccc3)[C@@H]2N1Cc1ccccc1 (mixture of isomers)	none (no result: T cruzi growth-1)
Cc1ccccc1S(=O)(=O)N1[C@@H]2c3cccc(=O)n3C[C@H]1[C@H](CO)[C@H]2C(=O)N1CCOCC1	none
C[C@H]1CN([C@@H](C)CO)C(=O)c2cccc(NC(=O)CCCCCC(=O)Nc3ccccc3N)c2O[C@@H]1CN(C)C(=O)Nc1ccc2c(c1)OCO2	none (no result: T cruzi growth-1)
Cc1noc(C)c1NC(=O)Nc1ccc2c(c1)C(=O)N(C)[C@@H]1CC[C@@H](CC(=O)N[C@H]3CCN(Cc4ccccc4)C3)O[C@H]1CO2	T cruzi growth-1 102.3 | T cruzi growth-2 inactive | T cruzi growth-3 inactive | NIH3T3 tox inactive | 3T3 cytotox 2 inactive
Cc1ccc(S(=O)(=O)Nc2ccc3c(c2)C(=O)N([C@H](C)CO)C[C@@H](C)[C@@H](CN(C)S(=O)(=O)c2ccccc2)OCCCC[C@H](C)O3)cc1	none
C[C@H](CO)N1C[C@H](C)[C@@H](CN(C)C(=O)C2CC2)Oc2cc(-c3cncnc3)ccc2S1(=O)=O	none
C[C@H](CO)N1C[C@H](C)[C@H](CN(C)S(C)(=O)=O)Oc2cc(C#CC3CCCC3)ccc2S1(=O)=O	T cruzi growth-1 inconclusive (no result: C diff HTS) | T cruzi growth-2 100 | T cruzi growth-3 inactive | NIH3T3 tox inactive | 3T3 cytotox 2 66
